Results published in PMC5540273 (PLoS ONE, 2017).

What was measured:
Conditions in all cases: concentration: 1 μM, replicates: in singlicate; n = 1
IRAK3 = test system: IRAK3
IRAK4 = test system: IRAK4
ITK = test system: ITK
[1] = test system: JAK1(JH1domain-catalytic)
[2] = test system: JAK1(JH2domain-pseudokinase)
[3] = test system: JAK2(JH1domain-catalytic)
[4] = test system: JAK3(JH1domain-catalytic)
JNK1 = test system: T1, JNK1
T1 construct: gene MAPK8

JNK2 = test system: T2, JNK2
T2 construct: gene MAPK9

JNK3 = test system: T3, JNK3
T3 construct: gene MAPK10
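Note: KINOMEscan kinase panel screen.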

| SMILES | %Inh (IRAK3) | %Inh (IRAK4) | %Inh (ITK) | %Inh [1] | %Inh [2] | %Inh [3] | %Inh [4] | %Inh (JNK1) | %Inh (JNK2) | %Inh (JNK3) |
| --- | --- | --- | --- | --- | --- | --- | --- | --- | --- | --- |
| Fc1ccc(-c2ncn(CCCN3CCOCC3)c2-c2cccnc2)cc1 [SB-211743] | 64% | 0% | 0% | 20% | 38% | 21% | 0% | 26% | 0% | 0% |
| CN(C(=O)c1ccc(-c2cc(-c3c[nH]nc3-c3ccccn3)ccn2)cc1)C1CCOCC1 [GW810083] | 0% | 0% | 5% | 0% | 0% | 0% | 0% | 42% | 45% | 38% |
| COc1cc(Nc2nccc(N3CCC(NC(=O)c4cccc(NC(C)=O)c4)C3)n2)cc(OC)c1OC (stereo not shown) [GSK1379754] | 85% | 12% | 6% | 7% | 11% | 97.3% | 0% | 31% | 22% | 40% |
| CCn1cnc2c(N)ncnc21 [GW345098] | 10% | 0% | 16% | 10% | 19% | 7% | 17% | 16% | 0% | 0% |
| CC(=O)Nc1ccc(COc2ccc(Nc3ccnc4cc(-c5ccccn5)ccc34)cc2)cc1.Cl [GW440148] | 6% | 0% | 0% | 22% | 0% | 18% | 0% | 0% | 17% | 9% |
| O=C(NCCNc1ccnc(Nc2ccc(F)cc2)n1)Nc1ccccc1F [GSK1379880] | 0% | 11% | 30% | 23% | 0% | 11% | 0% | 32% | 19% | 11% |
| COc1ccc(S(=O)(=O)NC2CCN(c3cc(C)nc(Nc4cccc(C#N)c4)n3)CC2)cc1.O=C(O)C(F)(F)F [GSK1653539] | 0% | 0% | 10% | 34% | 0% | 0% | 0% | 0% | 28% | 12% |
| Cc1nnc(-c2ccc3ncc(-c4ccc(S(C)=O)cc4)n3c2)o1 (stereo not shown) | 23% | 15% | 7% | 11% | 0% | 0% | 0% | 22% | 18% | 24% |
| O=C(NOCC1CC1)c1ccc(F)c(F)c1Nc1ccc(I)cc1Cl | 0% | 0% | 0% | 0% | 0% | 0% | 0% | 0% | 0% | 0% |
| N#Cc1c(N2CCOCC2)sc(-c2ccn[nH]2)c1-c1ccc(Cl)cc1 | 16% | 1% | 6% | 0% | 29% | 22% | 0% | 40% | 23% | 43% |
| N#Cc1ccc(-c2cc(-c3c[nH]nc3-c3ccccn3)ccn2)cc1 [GW693028] | 0% | 22% | 9% | 22% | 0% | 9% | 0% | 34% | 59% | 69% |
| O=c1cc(N2CCOCC2)nc2n(Cc3cccc(C(F)(F)F)c3)ccn12 [GSK2297543] | 0% | 0% | 9% | 2% | 0% | 0% | 0% | 0% | 10% | 0% |
| COc1ccc(Nc2nccc(N3CCC(NC(=O)Nc4cc(C)ccc4C)C3)n2)cc1 (stereo not shown) [GSK1379741] | 19% | 16% | 10% | 23% | 0% | 0% | 0% | 24% | 0% | 5% |
| O=C(Nc1cccc(-c2nn3ncccc3c2-c2ccnc(Nc3cccc(C(F)(F)F)c3)n2)c1)c1c(F)cccc1F [GSK299495] | 0% | 21% | 23% | 22% | 0% | 0% | 0% | 31% | 27% | 14% |
| COc1ccc(Nc2nccc(N3CCC(NC(=O)Nc4cccc(C(C)=O)c4)C3)n2)cc1 (stereo not shown) [GSK1379731] | 0% | 4% | 14% | 0% | 0% | 17% | 0% | 14% | 15% | 4% |
| NS(=O)(=O)CCc1cccc(Nc2nccc(-c3c(-c4cccc(NC(=O)c5c(F)cccc5F)c4)nn4ccccc34)n2)c1 [GSK336735] | 16% | 9% | 20% | 18% | 0% | 0% | 77% | 36% | 55% | 16% |
